Source: PubChem BioAssay
FMDV antiviral – antivirals against foot and mouth disease virus | FMDV antiviral cell-based qHTS | Potency, µM (series often up to 57.9 µM), most hits filed as inhibitors | hit rate 1.2% among 410,000 | AID 1159524; calls by dose curve; tested in HEK293T cells; further: read-out not given here; nearly all actives have a fitted effect of over 45% in size
Giardia FBPA inh – blocks Giardia fructose-bisphosphate aldolase activity; Potency, µM (highest dose often 59.6 µM), usual class: inhibitors; hit rate 0.71% among 290,000; purified Giardia FBPA; AID 2451; further: nearly all actives have a fitted effect of over 55% in size
Target sequence (A8B2U2 whole entry, looked up): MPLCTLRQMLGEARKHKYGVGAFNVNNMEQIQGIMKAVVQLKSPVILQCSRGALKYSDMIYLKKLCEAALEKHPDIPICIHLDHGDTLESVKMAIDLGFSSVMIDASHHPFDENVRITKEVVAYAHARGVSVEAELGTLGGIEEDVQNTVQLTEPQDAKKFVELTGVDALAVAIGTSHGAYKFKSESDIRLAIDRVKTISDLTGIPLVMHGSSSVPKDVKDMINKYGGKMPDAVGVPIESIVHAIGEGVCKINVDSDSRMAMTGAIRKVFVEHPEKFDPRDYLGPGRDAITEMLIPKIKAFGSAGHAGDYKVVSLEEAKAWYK
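40 nM FBPA preincubated 10 min at RT with compound (up to 57.5 uM final), then substrate plus GAPDH/TPI/NAD/arsenate coupling and diaphorase/resazurin added. Fluorescence read after 20 min at RT, 525/598 nm.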
RE007 growth inh – less growth of the S. pombe RE007 Vpr strain. hit rate 0.21% among 360,000. S. pombe RE007 Vpr strain, BacTiter-Glo ATP luminescence, 24 h. AID 651644. Potency, µM (series often up to 92.2 µM), actives largely listed as inhibitors; active means well fitted falling curve with a large enough effect; inconclusive means small, poorly fitted or top-dose-only effect; inactive means no such curve, though single readings can be large or run the other way; further: nearly all actives have a fitted effect of over 50% in size
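Fission yeast strain RE007, carrying one chromosomally integrated HIV-1 vpr copy, was seeded at OD 0.01 in PMG+AL medium with 23 nL pinned compound. After 24 h at 30 °C and 99% humidity, viability was read by BacTiter-Glo luminescence.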
HCMV antiviral – blocks human cytomegalovirus replication | hit rate 4.5% among 410,000 | activity change, negative = inhibition, % at 57.5 µM | HFF cells, HCMV-luciferase reporter, 72 h; stronger effect = lower value; in the data active means activity change below about -60%; inconclusive means no clear call, values can overlap the other calls; inactive means above about -39%
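Screen run at 2 compound doses on HFFs infected with reporter HCMV, MOI 1 PFU/cell. Luciferase activity from cell lysates at 72 h post infection gave inhibition relative to buffer-only and Salinomycin wells.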
Tb PYK inh – T. brucei pyruvate kinase inhibition; Q57TT1; TbPYK enzyme, Kinase-Glo Plus ATP luminescence, 45 min; Potency, µM (highest dose often 76.8 µM), usual class: inhibitors; hit rate 0.12% among 410,000; AID 624173; further: nearly all actives have a fitted effect of over 50% in size
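TbPYK + substrate in 50 mM TEA pH 7.2, 100 mM KCl, 10 mM MgCl2, 0.05% BSA, 0.01% Tween-20; cpd pinned; ADP 130 uM final; 45 min RT; Kinase-Glo Plus 10 min; luminescence endpoint.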
Sm TGR inh – blocks Schistosoma mansoni thioredoxin glutathione reductase; Potency, µM (highest dose often 114 µM), actives largely listed as inhibitors; hit rate 3% among 360,000; Q962Y6; purified TGR, DTNB reduction, TNB absorbance 405 nm; AID 485364; further: nearly all actives have a fitted effect of over 60% in size
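First, TGR (20 nM dispensed) and NADPH were mixed with compound. Second, a 15 min room-temperature incubation followed. Third, further NADPH and then DTNB were added to start the reaction. Finally, TNB absorbance was monitored kinetically.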
Hits are given with their value; – = inactive; ? = inconclusive; · = no result shown; ! = a repeat was not active; [ ] = remark or other dose. Shown are actives, neighbours in structure and some others; about 7.7% of the full set was active somewhere. Unless noted, the call rests on the fitted dose curve; in most records, active means well fitted curve in the direction sought with a large enough effect; inconclusive means small, poorly fitted or top-dose-only effect, or another doubt; inactive means no such curve, though single readings can be large; an effect the other way counts as inactive or inconclusive.

SMILES	FMDV antiviral	Giardia FBPA inh	RE007 growth inh	HCMV antiviral	Tb PYK inh	Sm TGR inh
CCc1ccccc1NC(=O)N1CC(CC)Oc2ccc(Cl)cc21 (stereo unspecified)	–	·	·	-60.7	–	–
COc1ccc(CCNC(=O)Cn2nc(C)c3c(C)n(-c4ccccc4)nc3c2=O)c(OC)c1	–	–	–	–	–	–
Cn1nnnc1SC1CC(=O)N(c2ccccc2)C1=O (stereo unspecified)	–	–	31.6µM	–	–	1.58µM
COC(=O)c1ccc(NC(=O)c2c(Br)cnn2C)cc1	–	–	–	?	?	14µM
Cc1ccc(C(C(=O)NC2CCCCC2)N(C(=O)CCCC(=O)Nc2ccccn2)c2ccc3c(c2)OCCO3)cc1 (stereo unspecified)	–	–	–	-63	–	–
CN(C)S(=O)(=O)c1cccc(NC(=O)CSc2cccc3cccnc23)c1	–	–	?	-101	–	–
Cc1ccc(C(=O)N2CCN(c3nc4ccccc4n3C)CC2)cc1	?	–	–	-62	–	–
CC[n+]1c(/C=C(\C)SC)sc2ccccc21	·	?	–	–	–	–
CC(=O)C1=C(c2ccc(Cl)c(Cl)c2)N(C(C)=O)n2cnnc2S1	?	·	·	-99	–	10µM
CNS(=O)(=O)c1cn(CC(=O)N2CCN(c3ccccc3F)CC2)cc1S(=O)(=O)NC	–	·	·	–	–[15.4 µM]	–
CC(C)Cn1nc(C(=O)NCc2ccccc2CN2CCCC2)c2ccccc2c1=O	–	·	–	–	–	28µM
COc1cc(NS(=O)(=O)c2ccc(NC(=S)NC(=O)c3ccco3)cc2)ncn1	–	–	–	–	–	39.8µM
CCOC(=O)/C(=C/c1ccco1)NC(=O)c1ccc(Br)o1	–	–	–	–	–	17.8µM
CCCCc1ccc(N/C(N)=N/c2nc(C)cc(C)n2)cc1	25.1µM	–	–	-97.1	–	–
Cc1cc(NC(=O)COn2nnc3ccc(S(C)(=O)=O)cc32)ccc1Br	–	–	–	?	–	–
O=C(Cc1coc2cc3c(cc12)CCC3)OCC(=O)N1CCCC1=O	14µM	–	–	–	–	–
O=C(NC1CCCCC1)c1ccc(CS(=O)Cc2ccc(Cl)cc2)o1 (stereo unspecified)	–	·	–	–	–	45µM
COCCNCCCOc1ccc(C)cc1Br	–	–	–	–	–	–
Cc1ncc(CO)c(/C=N/NC(=O)c2ccc(O)cc2)c1O	–	?	–	–	–	–
CC(=O)n1cc([C@H]2C=C(C(=O)NCc3ccccc3)O[C@@H](OCCCCO)C2)c2ccccc21	–	?	–	–	–	?
Cc1cc(NC(=O)c2ccc(OCC3CCCO3)cc2)ccc1Br (stereo unspecified)	–	·	–	-81	–	·
COCc1c(C(=O)N2CCN(C3CCCC3)CC2)cnn1-c1nccc(-c2cc(C)sc2C)n1	–	·	·	·	·	·
C[C@@H](CSc1ccccc1)CN1CC[C@H](NC(=O)OCc2ccccc2)CCC1=O	–	–	–	-78	–	–
COc1ccc(C(=O)/C=C/c2ccc(OC)c(CN3CCOCC3)c2)cc1	14µM	–	–	-77	–	–
Clc1ccc2c(N/N=C/c3cccc(Br)c3)ccnc2c1	?	–	–	?	–	–
SMILES	FMDV antiviral	Giardia FBPA inh	RE007 growth inh	HCMV antiviral	Tb PYK inh	Sm TGR inh
COc1ccc(Oc2ncc3nc(-c4ccc(OC)cc4)c(=O)n(C4CC4)c3n2)cc1	–	–	·	·	·	·
Cc1cccc(-n2c(O)c(C=NCc3ccccn3)c3ccccc3c2=O)c1	–	–	–	–	–	–
O=c1[nH]c(C2CCCN(S(=O)(=O)c3ccccc3)C2)nc2c1nnn2Cc1ccccc1 (stereo unspecified)	?	–	–	–	–	89µM
Cc1cccc(N=C2NC(=O)/C(=C/C=C/c3ccco3)S2)c1C	–	–	–	–	–	10µM
Cc1nnsc1C(=O)Oc1ccccc1Cl	–	·	·	–	–	44.7µM
O=C(Nc1ccc2c(c1)OCO2)c1ccccc1	–	–	–	–	–	–
COC(=O)C1=C(C)N(Cc2cccc(C(F)(F)F)c2)C(=NCC2CC2)NC1c1cccc(C(F)(F)F)c1 (stereo unspecified)	·	·	·	-85.4	·	·
O=C(c1ccc2c(c1)N(Cc1c(F)cccc1Cl)C(=O)c1ccccc1S2)N1CCOCC1	–	·	·	–	–	–
CCOC(=O)c1cc(OC(=O)c2cc(Cl)ccc2OC)n(-c2ccccc2)n1	–	·	·	–	–	–
CC(OC(=O)c1ccc(S(C)(=O)=O)c([N+](=O)[O-])c1)C(=O)NC1C2CC3CC(C2)CC1C3 (stereo unspecified)	31.6µM	·	·	-97.1	–	·
O=C(Nc1ccccc1)c1cc2c(-c3ccccc3)nn(-c3ccccc3)c2s1	–	·	·	–	–	–
CC(C)CN(C(=O)COC(=O)c1ccc2c(c1)NC(=O)CS2)C1CCS(=O)(=O)C1 (stereo unspecified)	–	–	–	-84.2	–	–
O[C@@H]1CCN2Cc3ccccc3N=C12	·	–	·	·	·	·
O=C(Nc1ccc([N+](=O)[O-])cc1)Nc1ccc([N+](=O)[O-])cc1	·	·	·	·	–	·
O=C(Nc1cc2c(cc1C(=O)c1ccccc1Br)OCCO2)c1ccccc1	–	·	·	–	–	–
O=C(NC(=S)Nc1ccc(S(=O)(=O)Nc2nccs2)cc1)c1ccc(Br)o1	–	–	–	–	–	–
COc1ccc(-c2cc(-c3ccccc3)c(C#N)c(SCC(=O)O)n2)cc1	–	·	–	?	–	·
Cc1cc(C)c(OCC(=O)N(Cc2cccc(F)c2)Cc2ccco2)c(C)c1	–	·	·	–	–	–
Cc1cccc(C)c1NC(=O)c1nc2ccc([N+](=O)[O-])cc2nc1-c1ccccc1	·	·	·	–	·	·
COc1ccc(NC(=O)c2cc3c(-c4ccc(OC)c(OC)c4)nn(C)c3s2)cc1OC	–	–	–	-97	–	–
O=C(Nc1cc(Cl)cc(Cl)c1)c1ccc(F)c(S(=O)(=O)N2CCCCCC2)c1	?	·	·	–	–	–
COC1=C(C(=O)O)N2C(=O)[C@@H](NC(=O)C(N)C3C=CCC=C3)[C@H]2SC1 (stereo partly specified)	·	·	·	·	–	·
CCN(CC)S(=O)(=O)c1ccc(N/N=C/c2ccc(O)cc2O)nc1	–	?	–	-101.0	–	–
CC(=O)Nc1ccc2c3c(cccc13)CC2	–	·	–	–	–	·
CCOC(=O)N1CCc2c(sc(NCc3ccc(OC)c(OC)c3OC)c2C(=O)Nc2ccc(OC)cc2OC)C1	?	·	·	-80	–	–
C=CCNc1c2c(nc3nnnn13)CCCC2	–	–	–	–	–	–
